We go through four molecules from PubChem BioAssay (EPA / NIEHS).

Test [1] in a line: BSK_4H_Eotaxin3: BioMAP Diversity Plus: 4H Assay for Eotaxin 3 Biomarker Activity (AID 2283000).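 Also: CCL26 protein level quantified by ELISA in parallel with SRB cytotoxicity check.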 The settings on record: primary human endothelial cells (HUVEC); actives raise or lower the signal. Put shortly: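 Chemicals were added to human umbilical vein endothelium cultures, and Eotaxin-3 was quantified by ELISA at 24 h. Values were derived by bidirectional fitting with DMSO serving as negative control and activity baseline.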

In test [2] the target is human Peroxisome Proliferator-activated Receptor alpha (PPARa), PPARA (gene 5465) (UniProt Q07869). Nature of the test: ATG_PPARa_TRANS: Attagene TRANS-FACTORIAL HepG2 Assay for human Peroxisome Proliferator-activated Receptor alpha (PPARa) (AID 2283001; active = hit-call score of the fitted dose curve at least 0.9, where 1 is the maximum;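 as to AC50: potency for gain of reporter signal over DMSO so agonist or activator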). Put shortly:
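Measures transcriptional activity of an exogenous chimeric PPARa-Gal4 protein in transiently transfected HepG2 cells after 24 h dosing. Reporter mRNA quantified via RT-PCR and capillary electrophoresis; DMSO served as negative control.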

For test [3], the target named is human Peroxisome Proliferator-activated Receptor delta (PPARd), PPARD (gene 5467) (UniProt Q03181). Nature of the test: ATG_PPARd_TRANS: Attagene TRANS-FACTORIAL HepG2 Assay for human Peroxisome Proliferator-activated Receptor delta (PPARd) (AID 2283002; active = hit-call score of the fitted dose curve at least 0.9, where 1 is the maximum). Put shortly:
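Fluorescence from capillary electrophoresis of labelled RT-PCR reporter fragments gives the signal; DMSO sets baseline. Cells: HepG2 transiently carrying GAL4-UAS reporter units plus chimeric nuclear receptor-Gal4 proteins, exposed to chemicals for 24 h.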

Test [4] concerns the target Retinoic acid receptor alpha (Homo sapiens) (UniProt P10276). The experiment in a line: ATG_RARa_TRANS: Attagene TRANS-FACTORIAL HepG2 Assay for human Retinoic Acid Receptor alpha (RARa) (AID 2283005; active = hit-call score of the fitted dose curve at least 0.9, where 1 is the maximum). Put shortly: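 HepG2 transiently transfected with multiplex GAL4-UAS reporter units including a human RARa–GAL4 chimera; 24 h compound exposure. Reporter mRNA quantified by RT-PCR, 6-FAM labeling and capillary electrophoresis; gain of signal versus DMSO.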

Test [5] is described as follows: BSK_3C_Proliferation: Cell Proliferation Assessment in the BioMAP Diversity Plus: 3C Assay (AID 2283006).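 As to AC50: potency may reflect either rise or fall in cell number versus DMSO.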 The settings on record: primary human endothelial cells (HUVEC). In outline:
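Human umbilical vein endothelial cells were grown sub-confluent and exposed to chemical for 48 h, then fixed with 10% TCA and stained with 0.1% sulforhodamine B; absorbance at 560 nm gave relative cell number, fitted bidirectionally against DMSO baseline.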

For test [6], the target named is Peroxisome proliferator-activated receptor gamma (Homo sapiens) (UniProt P37231). Nature of the test: ATG_PPARg_TRANS: Attagene TRANS-FACTORIAL HepG2 Assay for human Peroxisome Proliferator-activated Receptor-gamma (PPARg) (AID 2283007; active = hit-call score of the fitted dose curve at least 0.9, where 1 is the maximum). Put shortly:
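Chimeric NR-Gal4 transactivation is measured in transiently transfected HepG2 cells by reporter mRNA induction at 24 h. Detection uses RT-PCR with fluorescent labelling and capillary electrophoresis; DMSO defines baseline.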

The target of test [7] is Nuclear receptor subfamily 1 group I member 2 (Homo sapiens) (UniProt O75469). The experiment in a line: ATG_PXR_TRANS: Attagene TRANS-FACTORIAL HepG2 Assay for human Pregnane X Receptor (PXR) (AID 2283008; active = hit-call score of the fitted dose curve at least 0.9, where 1 is the maximum). Put shortly:
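HepG2 cells transiently transfected with GAL4-UAS reporter units and PXR-Gal4 chimera, exposed 24 h. Reporter mRNA quantified by RT-PCR, fluorescent labelling, HpaI digestion and capillary electrophoresis; gain of signal vs DMSO.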

The target in test [8] is human Retinoic Acid Receptor gamma (RARg), RARG (gene 5916) (UniProt P13631). Nature of the test: ATG_RARg_TRANS: Attagene TRANS-FACTORIAL HepG2 Assay for human Retinoic Acid Receptor gamma (RARg) (AID 2283009; active = hit-call score of the fitted dose curve at least 0.9, where 1 is the maximum). Put shortly: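 HepG2 cells transiently transfected with multiplexed reporter units expressing chimeric RARg-GAL4 and GAL4-UAS-driven reporters; 24 h compound exposure. Reporter mRNA quantified by RT-PCR with fluorescent labelling and capillary electrophoresis; gain-of-signal fitted relative to DMSO baseline.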

Test [9] has as its target Retinoic acid receptor RXR-alpha (Homo sapiens) (UniProt P19793). The experiment in a line: ATG_RXRa_TRANS: Attagene TRANS-FACTORIAL HepG2 Assay for human Retinoid X Receptor alpha (RXRa) (AID 2283012; active = hit-call score of the fitted dose curve at least 0.9, where 1 is the maximum). Put shortly: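 HepG2 cells transiently transfected with multiplexed GAL4-UAS reporter units and chimeric NR-GAL4 fusions, dosed 24 h. Reporter mRNA measured by RT-PCR, FAM labelling, HpaI digestion and capillary electrophoresis; gain-of-signal fitted relative to DMSO baseline.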

In test [10] the target is human Retinoid X Receptor beta (RXRb), RXRB (gene 6257) (UniProt P28702). The experiment in a line: ATG_RXRb_TRANS: Attagene TRANS-FACTORIAL HepG2 Assay for human Retinoid X Receptor beta (RXRb) (AID 2283013; active = hit-call score of the fitted dose curve at least 0.9, where 1 is the maximum). Put shortly: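 HepG2 cells transiently transfected with multiplexed reporter units driven by GAL4-UAS and exogenous chimeric NR-Gal4 proteins; treated 24 h. Reporter mRNA measured by RT-PCR, 6-FAM labelling and capillary electrophoresis; gain-of-signal fitted versus DMSO baseline.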

Test [11] addresses human Thyroid Receptor alpha (THRa1), THRA (gene 7067) (UniProt P10827). The experiment in a line: ATG_THRa1_TRANS: Attagene TRANS-FACTORIAL HepG2 Assay for human Thyroid Receptor alpha (THRa1) (AID 2283014; active = hit-call score of the fitted dose curve at least 0.9, where 1 is the maximum). In outline:
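Reporter transcript induction, read by capillary electrophoresis of 6-FAM-labelled RT-PCR products, reflects activity of a transfected THRa1-Gal4 fusion in HepG2 liver cells. Cells were dosed for 24 h; activity was fitted in the positive direction against DMSO.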

Read-out in test [12]: E-selectin (Homo sapiens) (UniProt P16581)
Nature of the test: BSK_3C_Eselectin: BioMAP Diversity Plus: 3C Assay for Eselectin Biomarker Activity (AID 2283015).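 Also: cell surface E-selectin protein quantified by ELISA 24 h after dosing.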 The settings on record: primary human endothelial cells (HUVEC); actives raise or lower the signal. Put shortly: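 ELISA read-out of E-selectin on endothelial monolayers after 24 h chemical treatment. Human umbilical vein primary cells served as the system, with DMSO defining baseline activity for bidirectional fitting.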

Read-out in test [13]: Interleukin-1 alpha (IL1a), IL1A (gene 3552)
The experiment in a line: BSK_BE3C_IL1a: BioMAP Diversity Plus: BE3C Assay for Interleukin-1 alpha (IL1a) Biomarker Activity (AID 2283016). The settings on record: primary human bronchial epithelial cells; actives raise or lower the signal. In outline: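 Human primary bronchial epithelial cells (BE3C system) were dosed with compound and IL-1a measured by ELISA 24 h later. Activity was fitted bidirectionally against DMSO baseline; cytotoxicity was tracked in parallel cultures by SRB total-protein staining.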

Read-out in test [14]: Monocyte Chemoattractant Protein-1 (MCP1), CCL2 (gene 6347)
Nature of the test: BSK_3C_MCP1: BioMAP Diversity Plus: 3C Assay for Monocyte Chemoattractant Protein-1 (MCP1) Biomarker Activity (AID 2283017). The settings on record: primary human endothelial cells (HUVEC); actives raise or lower the signal. Put shortly: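 ELISA read-out of MCP-1 from human umbilical vein endothelial cell cultures harvested 24 h post-dosing. Gain or loss of signal was fitted relative to DMSO.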

Read-out in test [15]: Monocyte Chemoattractant Protein-1 (MCP1), CCL2 (gene 6347)
Nature of the test: BSK_4H_MCP1: BioMAP Diversity Plus: 4H Assay for Monocyte Chemoattractant Protein-1 (MCP1) Biomarker Activity (AID 2283018). The settings on record: primary human endothelial cells (HUVEC); actives raise or lower the signal. In outline:
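Human umbilical vein endothelial cells (4H system) dosed with chemical; MCP-1 measured by ELISA 24 h after dosing. Bidirectional curve fitting against DMSO negative control as baseline; parallel SRB total-protein staining tracks overt cytotoxicity.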

Read-out in test [16]: Human Leukocyte Antigen - DR isotype (HLADR), HLA-DRA (gene 3122)
Nature of the test: BSK_3C_HLADR: BioMAP Diversity Plus: 3C Assay for Human Leukocyte Antigen - DR isotype (HLADR) Biomarker Activity (AID 2283019). The settings on record: primary human endothelial cells (HUVEC); actives raise or lower the signal. In outline: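 ELISA readout of surface HLA-DR on human umbilical vein endothelium, taken 24 h after chemical treatment. Gain- and loss-of-signal were both fitted relative to DMSO.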

Read-out in test [17]: Intercellular Adhesion Molecule 1 (ICAM1), ICAM1 (gene 3383)
Nature of the test: BSK_3C_ICAM1: BioMAP Diversity Plus: 3C Assay for Intercellular Adhesion Molecule 1 (ICAM1) Biomarker Activity (AID 2283003). The settings on record: primary human endothelial cells (HUVEC); actives raise or lower the signal. In outline:
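Primary human umbilical vein endothelial cells in the BioMAP 3C system were exposed to chemicals for 24 h, then ICAM-1 was quantified by ELISA. Activity was fitted bidirectionally against the DMSO negative control baseline.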

For test [18], the target named is human RAR-related Orphan Receptor gamma (RORg), RORC (gene 6097) (UniProt P51449). The experiment in a line: ATG_RORg_TRANS: Attagene TRANS-FACTORIAL HepG2 Assay for human RAR-related Orphan Receptor gamma (RORg) (AID 2283011; active = hit-call score of the fitted dose curve at least 0.9, where 1 is the maximum). Put shortly:
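First, HepG2 liver cells were transfected with GAL4-UAS-driven reporter constructs and the RORg-Gal4 fusion. Next, they were treated with chemical for 24 h. Finally, reporter mRNA was quantified by RT-PCR and capillary electrophoresis, with upward activity fitted against DMSO.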

Results filed as inconclusive are left out. Some structures have more than one record in an assay (separate samples or runs), and their calls can disagree. The source made the active and inactive calls. The calls were made as follows, unless noted: active = hit-call score of the fitted dose curve at least 0.9, where 1 is the maximum; inactive = score below 0.9.

human Peroxisome Proliferator-activated Receptor delta (PPARd), PPARD (gene 5467), sequence (Q03181 whole entry, looked up, the tested form may be a part): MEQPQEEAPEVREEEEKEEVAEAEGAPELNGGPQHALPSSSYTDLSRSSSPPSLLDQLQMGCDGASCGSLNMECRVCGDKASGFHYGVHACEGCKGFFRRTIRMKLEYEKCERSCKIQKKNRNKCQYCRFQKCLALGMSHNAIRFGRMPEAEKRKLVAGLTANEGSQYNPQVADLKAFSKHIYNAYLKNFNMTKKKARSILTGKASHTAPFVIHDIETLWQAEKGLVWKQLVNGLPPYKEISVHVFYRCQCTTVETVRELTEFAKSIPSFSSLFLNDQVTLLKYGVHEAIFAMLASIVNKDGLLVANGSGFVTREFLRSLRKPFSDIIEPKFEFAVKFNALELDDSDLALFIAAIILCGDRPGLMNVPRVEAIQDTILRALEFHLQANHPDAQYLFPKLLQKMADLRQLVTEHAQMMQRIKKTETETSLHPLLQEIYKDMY
human Thyroid Receptor alpha (THRa1), THRA (gene 7067), sequence (P10827 whole entry, looked up, the tested form may be a part): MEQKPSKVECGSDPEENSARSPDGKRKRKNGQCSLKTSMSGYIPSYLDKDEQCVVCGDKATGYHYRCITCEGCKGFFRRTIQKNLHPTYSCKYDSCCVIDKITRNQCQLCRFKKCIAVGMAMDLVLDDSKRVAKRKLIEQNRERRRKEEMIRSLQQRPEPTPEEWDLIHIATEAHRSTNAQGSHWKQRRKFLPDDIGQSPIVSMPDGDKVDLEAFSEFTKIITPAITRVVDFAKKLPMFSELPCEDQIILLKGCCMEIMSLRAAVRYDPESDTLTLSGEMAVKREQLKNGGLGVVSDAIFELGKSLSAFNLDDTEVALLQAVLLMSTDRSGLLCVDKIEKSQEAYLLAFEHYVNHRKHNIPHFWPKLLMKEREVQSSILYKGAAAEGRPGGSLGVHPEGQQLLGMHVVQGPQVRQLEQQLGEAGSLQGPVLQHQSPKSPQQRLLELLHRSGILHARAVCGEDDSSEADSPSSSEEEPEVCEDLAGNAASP
Peroxisome proliferator-activated receptor gamma (Homo sapiens), sequence (P37231 whole entry, looked up, the tested form may be a part): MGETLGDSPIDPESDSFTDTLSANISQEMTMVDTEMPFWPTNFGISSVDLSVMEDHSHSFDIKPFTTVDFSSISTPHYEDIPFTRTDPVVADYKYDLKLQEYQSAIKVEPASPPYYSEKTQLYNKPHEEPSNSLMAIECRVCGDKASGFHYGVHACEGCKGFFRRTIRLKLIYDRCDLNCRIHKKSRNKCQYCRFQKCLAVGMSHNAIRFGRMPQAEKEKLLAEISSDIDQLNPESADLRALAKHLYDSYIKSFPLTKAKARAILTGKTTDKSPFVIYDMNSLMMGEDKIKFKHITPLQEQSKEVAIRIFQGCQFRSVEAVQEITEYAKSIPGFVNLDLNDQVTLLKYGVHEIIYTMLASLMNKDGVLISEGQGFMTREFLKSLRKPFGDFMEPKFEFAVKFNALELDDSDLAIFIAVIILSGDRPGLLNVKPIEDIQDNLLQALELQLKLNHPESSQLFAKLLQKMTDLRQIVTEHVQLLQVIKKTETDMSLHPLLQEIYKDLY
E-selectin (Homo sapiens), sequence (P16581 whole entry, looked up): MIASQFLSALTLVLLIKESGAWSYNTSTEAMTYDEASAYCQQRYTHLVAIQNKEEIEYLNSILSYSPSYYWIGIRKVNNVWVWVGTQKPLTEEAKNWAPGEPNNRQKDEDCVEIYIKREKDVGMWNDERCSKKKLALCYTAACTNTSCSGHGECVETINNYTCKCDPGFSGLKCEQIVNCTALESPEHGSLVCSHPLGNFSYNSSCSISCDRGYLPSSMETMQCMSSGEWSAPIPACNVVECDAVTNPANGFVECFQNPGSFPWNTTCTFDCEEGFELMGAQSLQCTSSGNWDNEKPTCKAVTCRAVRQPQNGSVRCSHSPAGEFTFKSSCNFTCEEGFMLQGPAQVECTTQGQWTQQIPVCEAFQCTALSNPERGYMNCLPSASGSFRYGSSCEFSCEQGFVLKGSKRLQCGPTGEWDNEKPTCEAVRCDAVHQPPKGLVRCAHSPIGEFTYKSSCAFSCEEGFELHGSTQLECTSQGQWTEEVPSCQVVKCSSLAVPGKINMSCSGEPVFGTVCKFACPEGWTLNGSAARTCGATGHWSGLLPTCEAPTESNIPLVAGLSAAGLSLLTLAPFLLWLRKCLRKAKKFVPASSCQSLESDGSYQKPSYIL
human Peroxisome Proliferator-activated Receptor alpha (PPARa), PPARA (gene 5465), sequence (Q07869 whole entry, looked up, the tested form may be a part): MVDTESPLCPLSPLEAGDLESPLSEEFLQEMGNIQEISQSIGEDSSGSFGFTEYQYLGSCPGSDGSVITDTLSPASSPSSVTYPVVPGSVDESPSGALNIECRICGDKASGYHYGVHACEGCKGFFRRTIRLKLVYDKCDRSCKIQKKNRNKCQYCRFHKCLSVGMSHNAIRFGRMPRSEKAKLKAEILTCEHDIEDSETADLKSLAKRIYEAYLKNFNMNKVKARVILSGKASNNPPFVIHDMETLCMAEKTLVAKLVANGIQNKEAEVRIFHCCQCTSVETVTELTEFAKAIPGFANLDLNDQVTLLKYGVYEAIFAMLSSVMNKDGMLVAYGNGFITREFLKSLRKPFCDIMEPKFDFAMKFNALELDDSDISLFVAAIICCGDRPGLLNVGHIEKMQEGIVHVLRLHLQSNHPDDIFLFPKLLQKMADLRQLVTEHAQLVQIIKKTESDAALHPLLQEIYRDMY
Retinoic acid receptor RXR-alpha (Homo sapiens), sequence (P19793 whole entry, looked up, the tested form may be a part): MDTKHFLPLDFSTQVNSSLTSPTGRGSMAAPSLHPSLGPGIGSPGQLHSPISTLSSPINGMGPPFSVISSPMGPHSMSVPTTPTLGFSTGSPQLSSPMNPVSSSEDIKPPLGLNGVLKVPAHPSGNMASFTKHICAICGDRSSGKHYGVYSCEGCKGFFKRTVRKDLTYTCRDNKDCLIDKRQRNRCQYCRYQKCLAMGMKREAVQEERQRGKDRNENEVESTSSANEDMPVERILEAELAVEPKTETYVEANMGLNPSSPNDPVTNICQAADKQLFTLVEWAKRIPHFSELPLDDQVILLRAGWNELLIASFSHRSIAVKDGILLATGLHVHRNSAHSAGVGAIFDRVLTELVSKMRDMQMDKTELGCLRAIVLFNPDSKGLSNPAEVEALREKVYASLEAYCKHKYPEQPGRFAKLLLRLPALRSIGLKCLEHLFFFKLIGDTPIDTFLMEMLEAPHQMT
Nuclear receptor subfamily 1 group I member 2 (Homo sapiens), sequence (O75469 whole entry, looked up, the tested form may be a part): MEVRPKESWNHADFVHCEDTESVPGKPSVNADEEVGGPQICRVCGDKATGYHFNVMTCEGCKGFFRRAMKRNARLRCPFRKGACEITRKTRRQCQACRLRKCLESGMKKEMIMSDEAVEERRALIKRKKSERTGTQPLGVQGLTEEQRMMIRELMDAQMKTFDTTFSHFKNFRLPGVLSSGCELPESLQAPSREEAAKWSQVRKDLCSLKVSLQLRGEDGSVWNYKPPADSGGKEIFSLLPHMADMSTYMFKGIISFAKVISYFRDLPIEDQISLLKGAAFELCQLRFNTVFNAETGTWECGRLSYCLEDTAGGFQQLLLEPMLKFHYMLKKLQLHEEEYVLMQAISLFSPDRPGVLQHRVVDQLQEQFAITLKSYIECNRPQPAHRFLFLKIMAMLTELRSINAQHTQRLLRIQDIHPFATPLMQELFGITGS
human Retinoid X Receptor beta (RXRb), RXRB (gene 6257), sequence (P28702 whole entry, looked up, the tested form may be a part): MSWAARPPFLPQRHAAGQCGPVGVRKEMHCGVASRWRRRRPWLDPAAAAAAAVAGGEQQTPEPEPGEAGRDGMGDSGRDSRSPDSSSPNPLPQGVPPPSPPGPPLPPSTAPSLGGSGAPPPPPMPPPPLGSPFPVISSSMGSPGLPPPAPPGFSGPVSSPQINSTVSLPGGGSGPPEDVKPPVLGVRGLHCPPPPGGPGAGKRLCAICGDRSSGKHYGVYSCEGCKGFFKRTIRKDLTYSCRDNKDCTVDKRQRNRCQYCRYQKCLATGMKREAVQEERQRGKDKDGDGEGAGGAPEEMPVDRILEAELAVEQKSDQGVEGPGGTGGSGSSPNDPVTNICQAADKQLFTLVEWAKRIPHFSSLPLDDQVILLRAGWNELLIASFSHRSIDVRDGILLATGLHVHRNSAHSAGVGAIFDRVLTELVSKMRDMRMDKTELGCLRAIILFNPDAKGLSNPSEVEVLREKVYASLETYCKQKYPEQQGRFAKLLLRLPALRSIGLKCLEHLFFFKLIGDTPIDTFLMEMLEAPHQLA
Retinoic acid receptor alpha (Homo sapiens), sequence (P10276 whole entry, looked up, the tested form may be a part): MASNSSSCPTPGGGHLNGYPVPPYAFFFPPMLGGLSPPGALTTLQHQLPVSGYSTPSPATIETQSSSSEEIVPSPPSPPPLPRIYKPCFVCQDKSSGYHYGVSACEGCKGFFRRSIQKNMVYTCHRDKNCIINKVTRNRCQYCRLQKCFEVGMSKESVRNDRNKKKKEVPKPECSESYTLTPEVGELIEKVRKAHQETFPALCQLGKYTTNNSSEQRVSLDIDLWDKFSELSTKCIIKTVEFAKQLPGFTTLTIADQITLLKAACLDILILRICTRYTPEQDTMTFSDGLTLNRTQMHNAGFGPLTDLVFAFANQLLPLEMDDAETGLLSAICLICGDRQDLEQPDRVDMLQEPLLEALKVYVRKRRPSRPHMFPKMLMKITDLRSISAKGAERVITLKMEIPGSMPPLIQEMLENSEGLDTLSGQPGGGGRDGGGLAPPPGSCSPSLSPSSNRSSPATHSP
human Retinoic Acid Receptor gamma (RARg), RARG (gene 5916), sequence (P13631 whole entry, looked up, the tested form may be a part): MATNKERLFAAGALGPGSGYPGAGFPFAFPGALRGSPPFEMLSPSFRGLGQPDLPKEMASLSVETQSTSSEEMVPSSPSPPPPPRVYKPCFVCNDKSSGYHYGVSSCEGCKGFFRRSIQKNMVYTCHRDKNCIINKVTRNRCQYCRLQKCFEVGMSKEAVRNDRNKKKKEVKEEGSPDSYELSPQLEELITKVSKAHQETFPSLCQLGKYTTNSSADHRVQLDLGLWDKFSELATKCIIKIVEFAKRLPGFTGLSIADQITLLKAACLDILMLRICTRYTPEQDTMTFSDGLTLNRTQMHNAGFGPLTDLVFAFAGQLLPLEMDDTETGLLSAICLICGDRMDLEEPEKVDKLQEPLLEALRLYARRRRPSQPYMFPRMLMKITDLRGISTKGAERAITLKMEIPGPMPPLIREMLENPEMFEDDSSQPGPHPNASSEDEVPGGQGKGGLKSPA

Regarding `CC(Cl)COP(=O)(OCC(C)Cl)OCC(C)Cl` (centres undefined), the outcome in [1], in [2], in test [3], in [4], in test [5] and in [6] was inactive. The outcome in [8], in [9], in [10], in test [11], in test [12] and in test [13] was inactive. Also, the result in [14], in [15] and in test [16] was inactive. Besides, the AC50 – broadly, the concentration at which the activity in the assay is half-maximal – in [7] is 1.37 µM (active).
For the molecule `CCCCCCCCCCCC(=O)N(C)CC(=O)O`, the outcome in test [1], in [4], in test [5], in test [7], in [12] and in test [13] was inactive. Also, the outcome in test [14], in [15] and in test [16] was inactive. Also, the AC50 in test [2] was 7.45 µM (active); in [3], 35.2 µM (active); in [5] it was 15.2 µM (active); in [6] it was 13.1 µM (active).
`CC(CCC(=O)O)(c1ccc(O)cc1)c1ccc(O)cc1`: the result in [1], in [2], in [3], in [17], in test [5] and in test [18] was inactive. Moreover, the result in [9], in test [11], in test [12], in test [13], in [14] and in test [15] was inactive. Further, the result in test [16] was inactive.
Turning to `c1ccc2c(c1)[nH]c1ccccc12`, the result in [1], in test [2], in [3], in test [17], in [5] and in [6] was inactive. Also, the molecule was called inactive in test [8], in test [9], in test [10], in [11], in [12] and in test [13]. The result in test [14], in [15] and in [16] was inactive. Moreover, the AC50 was 9.38 µM (active) in test [5] and 27.4 µM (active) in [7].
